Compounds without any hit were thinned out: in the full panel of roughly 83,000, 20% have a hit.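 For each line, cells grew in 96-well plates with the test compound present at a single concentration for 48 hours.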 The source made the active and inactive calls. Rule for the calls: active = growth percent below 10; inactive = the rest.
test system: RXF 393 renal; experiment: NCI-60 one-dose screen, 48 h (100 = growth as untreated, 0 = no growth, -100 = all killed); settings: 10 µM unless noted

SMILES | growth
Oc1c(I)cc(-c2nc3ccccc3s2)cc1CN(Cc1ccccn1)Cc1ccccn1 | 33.3% (inactive)
Cc1ncc(C(=O)Nc2ccc(CN3CCN(C)CC3)c(C(F)(F)F)c2)cc1C#Cc1cnc(N)c2ccncc12 | -87.7% (active)
O=C1/C(=C/c2ccc(C(F)(F)F)cc2)COc2ccc(O)c(O)c21 | 24.5% (inactive)
O=C1N[C@@H]2[C@@H](O)[C@@H](O)[C@H](O)C[C@H]2c2cc3c(c(O)c21)OCCO3 | -24.2% (active)

test system: SF-268 CNS; experiment: as above; settings: 10 µM unless noted

SMILES | growth
CCCCCSB(SCCCCC)c1ccccc1 | 98.2% (inactive)
c1ccc(CNc2ccc3nc(CCC4CCCCC4)[nH]c3c2)cc1 | 79.8% (inactive)
S=c1ssnc1-c1cccs1 | 97.9% (inactive)
O=C(/C=C/c1ccc(Br)cc1)c1ccc(-n2cc(CN3CCN(c4cc5c(cc4F)c(=O)c(C(=O)O)cn5C4CC4)CC3)nn2)cc1 | 72.6% (inactive)
COc1ccc(Cc2cnc(NC(=O)c3sc4ccccc4c3Cl)s2)cc1 | 52.9% (inactive)
N#C/C(=C\c1ccc(Cl)cc1Cl)C(=O)Nc1ncc(Cc2ccc(Cl)c(Cl)c2)s1 | 84% (inactive)
N#Cc1c(-c2cccc([N+](=O)[O-])c2)cc(-c2ccc(Nc3nc(Nc4ccc(F)cc4)nc(Nc4ccc(F)cc4)n3)cc2)nc1N | 164% (inactive)
O=C(CCCCCCN1CC(=O)N2[C@@H](c3ccc(Cl)cc3)c3[nH]c4ccccc4c3C[C@H]2C1=O)NO | 91.2% (inactive)
CCCCCCCCn1ccc2cc(NC(=O)Cn3cc(CN4CCC(C)CC4)nn3)ccc21 | 32.8% (inactive)
CCCC(O)Cn1ncc(C(=O)OCC)c1NC(=O)NCc1cccc(F)c1 (centres undefined) | 98.4% (inactive)
COc1cc2c3c(c1O)-c1ccccc1[C@@H]1OC(=O)N(CC2)[C@H]31 | 104% (inactive)
C/C(=C(/c1ccc(Cl)cc1)c1ccc(OCCCN(C)C)cc1)c1ccc(Cl)cc1 | 88.5% (inactive)
Cc1cc(C(=O)Nc2cc(Nc3ncccc3-c3ncnc4nc[nH]c34)ccc2F)cc(C(F)(F)F)c1 | 67.3% (inactive)
CCOC(=O)NN1CC(O)=C(c2nc(-c3ccc(Br)cc3)cs2)C1=N | 108% (inactive)
O=C1C(Cl)=C(NCCN2CCOCC2)C(=O)c2ncccc21 | 11% (inactive)
O=C(Nc1ccc(F)cc1)Nc1ccccc1CNc1nc(Nc2ccc(OCCN3CCCC3)cc2)ncc1Cl | 56.5% (inactive)
C[C@H]1[C@H](C)CC[C@]2(C(=O)O)CC[C@]3(C)C(=CC[C@@H]4[C@@]5(C)C[C@@H](Cc6cn([C@@H]7O[C@H](CO)[C@@H](O)[C@H](O)[C@H]7O)nn6)[C@H](O)C(C)(C)[C@@H]5CC[C@]43C)[C@H]12 | 103% (inactive)
COC(=O)c1ccc2c(c1)c1c(C)c3ccncc3c(C)c1n2C | 26.3% (inactive)
COc1cc(C(=O)c2c(-c3ccccc3)oc3c(OC)cccc23)cc(OC)c1O | 46.5% (inactive)
C=C1C(=O)O[C@H]2[C@H]1CC/C(CNC(=O)c1cc3ccccc3[nH]1)=C\CC[C@@]1(C)O[C@@H]21 | -27.3% (active)

SMILES | growth
O=P(O)(O)OCC1OC(n2cnc3c(NCc4ccccc4)ncnc32)C(O)C1O (centres undefined) | 36.3% (inactive)
CCN(CC)CCCNCc1cc(-c2ccccc2)nc2cc(Cl)ccc12 | 38.2% (inactive)
COc1cc2nc(Nc3cccc(F)c3)nc(Nc3cc(C)[nH]n3)c2cc1OC | -69.9% [20 µM] (active)
CCC/C(=N\NC(N)=O)C(OC)OC | 98.9% (inactive)
O=C1c2cc3c(cc2-c2c1c1ccc(Cl)cc1c(=O)n2C[C@H](O)CO)OCO3 | 4.7% (active)
CCSC1=CC(=O)c2ccccc2C1=O | 76.5% (inactive)
COc1cc(-c2nc3occn3c2-c2ccnc(NCCCNS(=O)(=O)c3ccccc3)n2)ccc1F | 52.8% (inactive)
COC1=CC(c2ccc[nH]2)=N/C1=C\c1[nH]c(C)c(CC(=O)OCc2ccccc2)c1C | 9.87% (active)
O=C(CSc1nnc2sc(Nc3cccc(Cl)c3)nn12)c1ccc(F)cc1 | 101% (inactive)
COc1ccc(C2=Nc3c(N)ncnc3NC(c3cccc(Nc4ccnc5cc(C(F)(F)F)ccc45)c3)C2)cc1 (centres undefined) | 56.9% (inactive)
Nc1c(C(=O)Nc2cccc3ncccc23)sc2nc3c(cc12)C(=O)CCC3 | 71% (inactive)
C#CCn1cnc2c(Nc3cccc(NC(=O)CCl)c3)ncnc21 | 35.3% (inactive)
COc1cc2oc(-c3cccc(NC(=O)c4ccc5c(c4)OCO5)c3)cc(=O)c2c(OC)c1OC | 48.1% (inactive)
CCOC(=O)CSc1nc2sc3c(c2c(=O)n1-c1ccc([N+](=O)[O-])cc1)CCCCC3 | 71.2% (inactive)
Cn1cc(-c2nn3cc(-c4ccccc4)nc3s2)c2ccccc21 | 81.2% (inactive)
C=C1C(=O)O[C@H]2[C@H]1CC/C(COC(=O)NCCCCCCCCNC(=O)OC/C1=C/CC[C@@]3(C)O[C@H]3[C@H]3OC(=O)C(=C)[C@@H]3CC1)=C\CC[C@@]1(C)O[C@@H]21 | -66.8% (active)
Oc1c(I)cc(-c2nc3ccccc3s2)cc1CN(Cc1ccccn1)Cc1ccccn1 | 20.8% (inactive)
Cc1ncc(C(=O)Nc2ccc(CN3CCN(C)CC3)c(C(F)(F)F)c2)cc1C#Cc1cnc(N)c2ccncc12 | -37.5% (active)
O=C1/C(=C/c2ccc(C(F)(F)F)cc2)COc2ccc(O)c(O)c21 | -0.987% (active)
O=C1N[C@@H]2[C@@H](O)[C@@H](O)[C@H](O)C[C@H]2c2cc3c(c(O)c21)OCCO3 | -0.713% (active)

— PubChem BioAssay (NCI)
